Measurements taken from the supplement of paper PMC7411054.
Counter-ions that a name gives are not always drawn.

These molecules were tested on A549-ACTB-RAB5A (assay: lowest phenotypically active concentration; higher = less potent). Conditions: treatment time: 24 h.
Method in brief: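 Fifteen gene-edited A549, HepG2 and WPMY1 reporter lines (BFP segmentation plus GFP and RFP/FusionRed markers) were treated at 0.3, 1, 3 or 9 µM for 24 h, four wells each, then imaged live. Live-cell features per well were normalised to DMSO control wells. Deviation required ≥3 of 4 wells beyond the 95th percentile of DMSO Euclidean distances, and reproducibility required median replicate Pearson correlation above the 95th percentile of non-replicates. Phenotypic activity needed both criteria.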

Lowest phenotypically active concentration, ≤ 0.3 µM:
Cc1nc(Nc2ncc(C(=O)Nc3c(C)cccc3Cl)s2)cc(N2CCN(CCO)CC2)n1 [dasatinib]
O=C(NCc1cccc(O)c1)Nc1nc(-c2ccncc2)cs1 [RKI 1447 dihydrochloride]
COc1ccc(-c2ccc3ncc4c(c3c2)n(-c2ccc(N3CCNCC3)c(C(F)(F)F)c2)c(=O)n4C)cn1
CC(C)(C)c1cnc(CSc2cnc(NC(=O)C3CCNCC3)s2)o1
O=C(O)c1ccc(Nc2ncc3c(n2)-c2ccc(Cl)cc2C(c2c(F)cccc2F)=NC3)cc1
CCC(=O)N1CCN(c2ccc(-n3c(=O)ccc4cnc5ccc(-c6cnc7ccccc7c6)cc5c43)cc2C(F)(F)F)CC1 [Torin 1]
COc1cc2c(NC3CCN(C(C)C)CC3)nc(N3CCC(F)(F)CC3)nc2cc1OCCCN1CCCC1
CC(=O)c1c(C)c2cnc(Nc3ccc(N4CCNCC4)cn3)nc2n(C2CCCC2)c1=O
CO[C@H]1C=CC=C(C)C(=O)NC2=CC(=O)C(NCCN(C)C)=C(C[C@@H](C)C[C@H](OC)[C@H](O)[C@@H](C)C=C(C)[C@@H]1OC(N)=O)C2=O [17-DMAG hydrochloride]
NC1(C(=O)N[C@@H](CCO)c2ccc(Cl)cc2)CCN(c2ncnc3[nH]ccc23)CC1
Cc1c[nH]c2nccc(Oc3c(F)cc(Nc4cc(Cl)nc(N)n4)cc3F)c12
CON(C)C(=O)N1N=C(c2cc(F)ccc2F)S[C@@]1(CCCN)c1ccccc1 [ARRY 520 trifluoroacetate]
CC[C@H](CO)Nc1nc(NCc2ccc(-c3ccccn3)cc2)c2ncn(C(C)C)c2n1
Oc1cccc(-c2nc(N3CCOCC3)c3oc4ncccc4c3n2)c1 [PI 103 hydrochloride]
COc1cccc(-c2cc(F)ccc2[C@H]2Cc3nc(N)nc(C)c3C(=O)N2)n1
COc1cc(C(=O)NC2CCN(C)CC2)c(F)cc1Nc1ncc2c(n1)N(C1CCCC1)CC(F)(F)C(=O)N2C [TAK 960 hydrochloride]
CC[C@]1(O)C[C@@H]2CN(CCc3c([nH]c4ccccc34)[C@@](C(=O)OC)(c3cc4c(cc3OC)N(C=O)[C@H]3[C@@](O)(C(=O)OC)[C@H](OC(C)=O)[C@]5(CC)C=CCN6CC[C@]43[C@@H]65)C2)C1 [vincristine]
Fc1ccccc1CNCc1ccc(-c2ccnc3[nH]ccc23)cc1 [OXA 06 dihydrochloride]
C[C@H]1COCCN1c1cc(C2(S(=O)(=O)C3CC3)CC2)nc(-c2ccc(NC(=S)NCCO)cc2)n1

Lowest phenotypically active concentration, 3 µM:
CC(C)(C)Nc1nc(Nc2ccc(C(N)=O)cc2)cc(N)c1C#N
c1ccc2c(c1)Cc1c(Nc3ccc4c(c3)OCCO4)n[nH]c1-2
COc1c(Nc2cc(C)[nH]n2)nc(Sc2ccc(S(=O)(=O)Cc3cccc([N+](=O)[O-])c3F)cc2F)nc1N1CCOCC1 [Centrinone]
O=C(Nc1ccc(-c2ccnc(Nc3ccc(N4CCOCC4)cc3)n2)cc1)[C@@H]1CCCN1
COc1cc2nc(-c3cc(F)ccc3O)nc(N[C@@H]3CNC[C@H]3C(C)(C)O)c2cc1OC
COc1cc(/C=C/c2ccc(OC)cc2OC)cc(OC)c1
C=CC(=O)Nc1cccc(Nc2nc(Nc3ccc(OCCOC)cc3)ncc2F)c1
COc1cc(N2CCC(N3CCN(C)CC3)CC2)ccc1Nc1ncnc(Nc2ccccc2S(=O)(=O)C(C)C)n1

Lowest phenotypically active concentration, 9 µM:
N#Cc1c(C2CCNCC2)cc(-c2c(O)cccc2OCC2CC2)nc1N

Lowest phenotypically active concentration, 1 µM:
Nc1nc(Cl)nc2c1ncn2[C@@H]1O[C@H](CO)[C@@H](O)[C@@H]1F [clofarabine]
CC(C)n1nc(-c2cc3cc(O)ccc3[nH]2)c2c(N)ncnc21
COc1ccc(S(=O)(=O)N(C(C)=O)c2ccccc2/C=C/c2cc[n+]([O-])cc2)cc1
Nc1cccc(-c2cc3c(Oc4cccc(O)c4)ncnc3[nH]2)c1
Cc1c(NC(=O)OC[C@@H]2COCCN2)cn2ncnc(Nc3ccc4c(cnn4Cc4cccc(F)c4)c3)c12
CN1c2ccccc2C(=O)N2CCc3c([nH]c4ccccc34)[C@H]21 [Evodiamine]
Cc1noc(C)c1-c1cc(O)cc(C(O)c2ccccc2)c1 (centres undefined)
NC(=O)Nc1cc(-c2cccc(F)c2)sc1C(=O)N[C@H]1CCCNC1 [AZD 7762 hydrochloride]
C[C@H]1[C@H]2CC[C@H]3[C@@H]4CC=C5C[C@@H](N(C)C)CC[C@]5(C)[C@H]4CC[C@]23CN1C [Conessine]
COc1cc2c(cc1-c1c(C)noc1C)ncc1[nH]c(=O)n([C@H](C)c3ccccn3)c12 [I-BET 151 dihydrochloride]
OC[C@H]1O[C@@H](n2cnc3c(NCc4ccco4)ncnc32)[C@H](O)[C@@H]1O [Kinetin riboside]
